# The source made the active and inactive calls. Calls follow the shape of the dose curve; as a rule, active = well fitted curve in the direction sought with a large enough effect; inconclusive = small, poorly fitted or top-dose-only effect, or another doubt; inactive = no such curve, though single readings can be large; an effect the other way counts as inactive or inconclusive.
# Biological target: Alpha-galactosidase A (Homo sapiens) (UniProt P06280)
# Test: Counterscreen for Glucocerebrosidase Inhibitors: qHTS Assay for Human alpha-Galactosidase at pH 4.5 (AID 992); also: 0% is about no effect
# Conditions: purified enzyme, fluorogenic substrate; series mostly up to 76.9 µM; activity change, negative = inhibition: at the top concentration
# How it was run: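 Fluorogenic 1536-well qHTS at pH 4.5 (citrate, Tween-20): 2 nM enzyme, 80 uM 4-MU-alpha-galactoside, 20 min room temperature, NaOH/glycine stop. Titration 0.7 nM to 77 uM, data normalized to no-enzyme and full-activity controls, Hill-fitted AC50.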
# Sequence of Alpha-galactosidase A (Homo sapiens) (P06280 whole entry, looked up): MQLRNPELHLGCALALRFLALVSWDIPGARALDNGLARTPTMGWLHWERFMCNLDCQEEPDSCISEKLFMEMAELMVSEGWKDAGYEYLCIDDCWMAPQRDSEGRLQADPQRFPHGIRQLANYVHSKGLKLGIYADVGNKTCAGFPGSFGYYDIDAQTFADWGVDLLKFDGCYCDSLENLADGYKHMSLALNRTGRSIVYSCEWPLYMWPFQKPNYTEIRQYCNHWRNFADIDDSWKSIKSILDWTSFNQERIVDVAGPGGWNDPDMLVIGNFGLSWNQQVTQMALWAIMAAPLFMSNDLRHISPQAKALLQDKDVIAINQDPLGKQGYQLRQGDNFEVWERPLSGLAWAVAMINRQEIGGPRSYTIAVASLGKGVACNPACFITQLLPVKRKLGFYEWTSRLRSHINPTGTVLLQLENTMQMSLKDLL
row,SMILES,"activity change, negative = inhibition"
1,CCCCCCCCCC(=O)N[C@@H](CN1CCOCC1)[C@@H](O)c1ccccc1,-6.59% (inactive)
2,CN(C)CCCO[C@H]1[C@H]([C@H](O)CO)O[C@H]2OC(C)(C)O[C@@H]21,-0.842% (inactive)
3,CCCCCCCCCCCCCCCCCC(=O)NC[C@@H](COP(=O)([O-])OCC[N+](C)(C)C)OCC,-1.44% (inactive)

# Biological target: alpha-glucosidase (Oryza sativa, rice) (UniProt Q653V4)
# Test: Counterscreen for Glucocerebrosidase Inhibitors: qHTS Assay for Rice alpha-Glucosidase at pH 5.0 (AID 997);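 also: 0% = full activity with enzyme and -100% = basal without enzyme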
# Conditions: rice alpha-glucosidase enzyme activity; series mostly up to 76.9 µM; activity change, negative = inhibition: at the top concentration
# How it was run: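 Endpoint fluorogenic assay at pH 5.0: compounds (0.7 nM to 77 uM) titrated against 4 nM rice enzyme and 400 uM 4-MU-alpha-glucoside for 20 min at room temperature; NaOH/glycine stop, read ex 365/em 440 nm, Hill-fitted AC50.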
row,SMILES,"activity change, negative = inhibition"
1,CCCCCCCCCC(=O)N[C@@H](CN1CCOCC1)[C@@H](O)c1ccccc1,-4.67% (inactive)
2,CN(C)CCCO[C@H]1[C@H]([C@H](O)CO)O[C@H]2OC(C)(C)O[C@@H]21,-0.279% (inactive)
3,CCCCCCCCCCCCCCCCCC(=O)NC[C@@H](COP(=O)([O-])OCC[N+](C)(C)C)OCC,-6.89% (inactive)

# From PubChem BioAssay (NCATS)
